Cruzain Triton – cruzain (T. cruzi) inhibition with detergent | P25779 | purified cruzain, Z-FR-AMC fluorescence, 0.01% Triton | Potency, µM, inactives show max response, negative = inhibition, hits mostly inhibitors | 0.43% of 200,000 active | AID 1478;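 note: plate controls were neutral wells for no effect and buffer without enzyme for full effect; nearly all actives have a fitted effect of over 40% in size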
Target sequence (P25779 123-467 limits assumed): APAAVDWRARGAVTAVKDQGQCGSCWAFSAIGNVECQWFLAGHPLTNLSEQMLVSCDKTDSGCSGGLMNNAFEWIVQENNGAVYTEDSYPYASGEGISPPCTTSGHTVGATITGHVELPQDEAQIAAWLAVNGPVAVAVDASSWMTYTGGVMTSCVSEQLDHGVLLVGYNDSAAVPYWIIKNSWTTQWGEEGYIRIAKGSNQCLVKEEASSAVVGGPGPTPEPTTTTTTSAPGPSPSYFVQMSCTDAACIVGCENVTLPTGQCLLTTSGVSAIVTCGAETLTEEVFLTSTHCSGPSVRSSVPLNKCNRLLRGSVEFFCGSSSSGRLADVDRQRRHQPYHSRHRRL
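Enzyme 1.5 nM, Z-FR-AMC 2 uM, NaOAc 100 mM pH 5.5, DTT 5 mM, Triton X-100 0.01%; 15 min RT compound preincubation; kinetic ex360/em450, 60 s delta.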
Cruzain noTriton – blocks cruzain activity in detergent-free assay | purified cruzain, Z-FR-AMC fluorescence, no detergent | P25779 | Potency, µM, for inactives: max response, negative = inhibition, actives largely listed as inhibitors | 2.3% of 200,000 active;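 note: plate controls were enzyme without inhibitor for no effect and buffer without enzyme for full effect; nearly all actives have a fitted effect of over 40% in size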
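Purified cruzain at 1.5 nM, pre-incubated 15 min with compound at room temperature in 100 mM sodium acetate pH 5.5, 5 mM DTT, 0.00005% Triton X-100. Reaction started with 2 uM Z-FR-AMC; AMC fluorescence increase over 60 s gives rate.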
An asterisk follows results filed as active; u = inconclusive. Rows were chosen to be rich in hits. Some 2.5% of all compounds tested hit in one or more screens of this group. Calls come from the whole dose curve; as a rule, active = well fitted curve in the direction sought with a large enough effect; inconclusive = small, poorly fitted or top-dose-only effect, or another doubt; inactive = no such curve, though single readings can be large; an effect the other way counts as inactive or inconclusive. Potency is the fitted concentration of half-maximal effect.

SMILES	Cruzain Triton	Cruzain noTriton
COc1ccc(Nc2oc(-c3ccco3)nc2S(=O)(=O)c2ccc(F)cc2)cc1	-25%	25µM*
COc1ccc(/C=N/NC(=O)Cn2nc(C)c([N+](=O)[O-])c2C)cc1	-3%	15%
Cc1ccc(NC(=O)C(OC(=O)c2ccc(C=O)cc2)c2ccccc2)cc1Cl (configuration not stated)	-9%	25µM*
COC(=O)c1c(NC(=O)CSc2ncnc3c2cnn3-c2ccccc2Cl)sc2c1CCCC2	-6%	3.2µM*
CC(C)(C)c1ccc(C(=O)N2CCC(c3nc4ccccc4o3)CC2)cc1	-10%	-1%
CC1=CN2C(=N)/C(=C/c3cn(CCCOc4ccccc4C)c4ccccc34)C(=O)N=C2S1	1%	3.2µM*
Nc1ncc(S(=O)(=O)Nc2ccc(F)cc2F)cn1	-1%	-6%
COc1ccc(-c2cc(-c3ccccc3)nc(SCC(=O)Nc3ncc(C)s3)c2C#N)cc1	-5%	7.9µM*
Fc1ccc(-n2ncc3c(Nc4cccc(Cl)c4)ncnc32)cc1	-7%	2%
Cc1ccc2c(CC(=O)Nc3ccc(S(=O)(=O)N4CCCCC4)cc3)coc2c1C	-9%	25µM*
FC(F)(F)c1ccc(C2[C@H]3CN(Cc4ccc(-c5ccccc5)cc4)[C@H](c4ccccc4)C34CC2(c2cccnc2)C4)cc1 (some centres not stated)	7%	-6%
Cc1cc(C(=O)CN2C(=O)NC(C)(c3ccccc3)C2=O)c(C)n1CC1CCCO1 (configuration not stated)	-3%	3%
Cc1ccc(CSC2=Nc3sccc3C3=NC(=O)CN23)cc1	-8%	20µM*
COc1ccc(NC(=O)CSc2nnc(N)s2)cc1	0%	-3%
Cc1cccc(NC(=O)Cn2c(=O)n(Cc3ccc(C(=O)NCc4ccc5c(c4)OCO5)cc3)c(=O)c3ccccc32)c1	6%	4µM*
Cc1cccc(C(c2sc3nc(-c4ccco4)nn3c2O)N2CCN(c3ccccc3F)CC2)c1 (configuration not stated)	0%	-21%
O=C(Nc1nnc(C2CC2)s1)c1ccc(Cl)c(S(=O)(=O)N2CCc3ccccc3C2)c1	-5%	25µM*
O=c1c(N2CCN(c3cccc(Cl)c3)CC2)csc2ccc(Cl)cc12	-11%	-11%
Cc1nnc(NC(=O)Nc2cccc(Cl)c2)s1	1%	0%
Cc1oc2ccc(O)c(CN(C)Cc3ccccc3)c2c1C(=O)Nc1cccc(C(F)(F)F)c1	-15%	u
CCOC(=O)Cn1c(=O)oc2cc(S(=O)(=O)N3CCN(c4ccccc4F)CC3)ccc21	0%	17%
Cc1ccc(C2C(C=Nc3c(C)n(C)n(-c4ccccc4)c3=O)=C(c3ccccc3)Oc3ccccc32)cc1 (configuration not stated)	-3%	7.9µM*
O=C(Cc1ccccc1)NCC(=O)OCC(=O)c1ccc([N+](=O)[O-])cc1	-14%	-18%
O=C(Nc1ccc(S(=O)(=O)N2CCCC2)cc1)C1COc2ccccc2O1 (configuration not stated)	-5%	1%
Cc1ccc(C)c(N2CCN(CCCNC(=O)c3ccc4nc(C(C)C)oc4c3)CC2)c1	-1%	-4%
SMILES	Cruzain Triton	Cruzain noTriton
Cc1ccc2c(c1)C(c1ccccc1)N(C(=O)Cc1ccc(F)cc1)CC(=O)N2 (configuration not stated)	-6%	4%
COc1ccc(Cn2c(=O)c3oc4ccccc4c3n(CC(=O)Nc3c(C)cccc3C)c2=O)cc1	0%	-7%
Cc1sc(NC(=O)Cc2ccc3c(c2)OCO3)nc1-c1ccc2c(c1)CCN2C(=O)c1cccc(F)c1	-1%	7.9µM*
COc1cccc(C(=O)NCCSc2c(-c3ccc(F)cc3)[nH]c3ccccc23)c1OC	-4%	u
Cc1ccc(NC(=O)COC(=O)C(CC(C)C)N2C(=O)C3CC=CCC3C2=O)c(C)c1 (configuration not stated)	25µM*	8%
COc1ccc(C(=O)NCC(c2ccc3c(c2)OCO3)N2CCOCC2)cc1OC (configuration not stated)	1%	3%
Cc1cccc(N2CC(C(=O)Nc3nnc(SCC(=O)Nc4cc(C)on4)s3)CC2=O)c1 (configuration not stated)	-3%	10µM*
COc1ccc(/C=C2/SC(=S)N(n3c(C)ccc3C)C2=O)cc1	-5%	25µM*
CCOC(=O)c1ccc(N2C(=O)c3[nH]nc(-c4ccccc4)c3C2c2ccc(CC)cc2)cc1 (configuration not stated)	-4%	13µM*
COc1cccc(CNC(=O)Cn2nc(N3CCN(c4ccccc4OC)CC3)ccc2=O)c1	1%	u
CCOC(=O)c1ccc(NC(=O)Cn2c(=O)cc(C(F)(F)F)c3c(C)nn(C)c32)cc1	-1%	2%
O=C(NCc1cccc(F)c1)c1ccc(NC(=O)c2nsc3ccccc23)cc1	-3%	-23%
COc1ccccc1NC(=O)c1ccccc1NC(=O)c1cc(Cl)ccc1NC(=O)c1ccco1	-5%	16µM*
COc1ccc(S(=O)(=O)N(CC(=O)Nc2ccc3c(c2)OCO3)c2ccc(C)cc2)cc1	-6%	u
Cc1ccc(-c2cnc(NCc3ccc(C(F)(F)F)cc3)n2C)cc1	-2%	3%
Fc1ccc(Cn2ccc(-c3cnc(-c4ccccc4)s3)n2)cc1	1%	0%
CSc1nc(NCc2ccco2)c2sc3nc(C(C)C)c4c(c3c2n1)CC(C)(C)OC4	-1%	-4%
Cc1ccc(NC(=O)CSc2nc3ccccc3nc2Cc2ccccc2)c(C)c1	2%	-1%
Cc1ccc(Cn2c(C(=O)O)c(CNC3CCCCC3)c3ccc(C)cc32)cc1	-2%	-5%
Cc1ccc(S(=O)(=O)Nc2cc3c(cc2C)n(C)c(=O)c(=O)n3C)cc1	-3%	-5%
CCOc1ccc(S(=O)(=O)c2c(C(=O)c3ccc(C)c(C)c3)cnc3ccccc23)cc1	-3%	20µM*
CCOC(=O)c1nn(-c2cccc(Cl)c2)c2nc(Nc3ccccc3)cc(=O)n12	-6%	u
CC(C)n1c(=O)c2oc3ccccc3c2n(Cc2ccccc2F)c1=O	0%	14%
C[C@@H](CCc1ccc(O)cc1)NCCc1ccc(O)c(O)c1	2%	0%
O=[N+]([O-])c1cccc(I)c1	1%	-3%
CC(=O)c1c(C)n([O-])c2ccc(C)cc2[n+]1=O	0%	1.6µM*
COc1ccc(N(C)S(=O)(=O)c2cccc(C(=O)Nc3ccc(OC)nc3)c2)cc1	-2%	8%
O=C(Nc1ccccc1)C1CCCCC1	2%	7%

Compound activity: PubChem, National Center for Advancing Translational Sciences (NCATS)
